Compounds with a hit are over-represented: about 8% of the library has one in this group of screens.
HT1080-NT tox – kills 2HG-producing HT-1080-NT fibrosarcoma cells; HT-1080-NT fibrosarcoma viability, CellTiter-Glo ATP luminescence, 48 h; Potency, µM (highest dose often 46.1 µM), actives largely listed as cytotoxic; hit rate 1.6% among 360,000;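 also: NT is the 2HG producing partner of a matched IDH1 knockdown line; nearly all actives have a fitted effect of over 55% in size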
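Viability of the 2HG-overproducing fibrosarcoma line after 48 hours of compound exposure at 37 degrees C was determined by luminescence with CellTiter-Glo, and concentration-effect curves were then fitted and categorized.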
SW480 rereplic – induces DNA re-replication in SW480 colon adenocarcinoma cells; hit rate 1.8% among 340,000; AID 624297; SW480 DNA re-replication, Hoechst DNA content imaging, 48 h; Potency, µM (highest dose often 46.1 µM), hits mostly activators; also: nearly all actives have a fitted effect of over 55% in size
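First, 250 cells per well were seeded. Next, compound or vehicle (23 nL) was pinned in, plates sat 48 hr at 37 C. Finally Hoechst was added for 40 min before fluorescence scanning.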
MCF10A rerep – inducers of DNA re-replication in MCF 10A breast cells | hit rate 2.9% among 350,000 | Potency, µM (series often up to 46.1 µM), usual class: activators | MCF 10A DNA re-replication, Hoechst nuclear intensity, 48 h; also: nearly all actives have a fitted effect of over 50% in size
HT1080 IDH1KD tx – toxicity to HT-1080 IDH1 knockdown cells (counter line) | AID 686971 | hit rate 2% among 360,000 | Potency, µM (titrated, usually from 46.1 µM), hits mostly cytotoxic | HT-1080 IDH1 knockdown viability, ATP luminescence, 48 h
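Knockdown cells (IDH1KD HT-1080) received compounds 2 h after plating at 750 cells/well and were kept 48 h at 37 °C in 5% FBS RPMI. A CellTiter-Glo luminescence read gave % activity for curve fitting.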
KB-3-1 tox – kills parental KB-3-1 adenocarcinoma cells | KB-3-1 viability, CellTiter-Glo ATP luminescence, 72 h | Potency, µM (titrated, usually from 46.1 µM), usual class: cytotoxic | hit rate 1.4% among 400,000; also: nearly all actives have a fitted effect of over 60% in size
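Multi-concentration cytotoxicity screen in KB-3-1 cells grown in DMEM lacking phenol red with 10% FBS. After 72 h at 37 °C with compound, ATP-dependent luminescence was recorded.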
KB-V1 MDR tox – kills drug-selected multidrug resistant KB-V1 cells | KB-V1 MDR cells viability, CellTiter-Glo, 72 h | Potency, µM (doses to about 46.1 µM), hits mostly cytotoxic | hit rate 3.4% among 400,000; also: nearly all actives have a fitted effect of over 60% in size
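Compound-treated KB-V1 multidrug-resistant cells, 72 h, 37 degrees C; viability by CellTiter-Glo. Fitted qHTS curves give the values.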
A number is an active result; – = inactive; ? = inconclusive; · = not tested or not shown. Calls follow the shape of the dose curve; as a rule, active = well fitted curve in the direction sought with a large enough effect; inconclusive = small, poorly fitted or top-dose-only effect, or another doubt; inactive = no such curve, though single readings can be large; an effect the other way counts as inactive or inconclusive.

SMILES	HT1080-NT tox	SW480 rereplic	MCF10A rerep	HT1080 IDH1KD tx	KB-3-1 tox	KB-V1 MDR tox
O=C(COc1cccc2ccccc12)Nc1cc(Cl)ccc1C(=O)O	–	–	6.5µM	–	–	?
CC(C)(C)C1CCc2c(sc(NC(=O)c3cccs3)c2C(N)=O)C1 (centres undefined)	–	?	5.6µM	–	–	–
COc1ccc(NC(=O)CSc2nc(-c3ccccc3)nc3c2Cc2c(CO)cnc(C)c2O3)cc1Cl	·	·	·	·	–	–
O=c1[nH]c(=O)c2nc3c4ccccc4c4ccccc4c3nc2[nH]1	–	?	2.59µM	–	–	–
Cc1cccc2c(/C=C/c3ccc(N(C)C)cc3)ccnc12	·	·	·	·	–	–
C[C@H]1C[C@@H]2[C@@H]([C@@H](O)C[C@@]3(C)[C@H]2CC[C@]3(O)C(=O)CO)[C@@]2(C)C=CC(=O)C=C12	·	–	–	·	·	·
O=C(N/N=C/c1cn(-c2ccccc2)nc1-c1cc2ccccc2o1)c1ccccc1Br	?	–	?	12µM	?	?
COc1ccc(-c2nc(C(N)=O)c3[nH]c(=O)n(-c4cccc(Cl)c4)c3n2)cc1OC	?	–	?	16.4µM	?	7.31µM
CCN(CC)CCNC(=O)c1c(C)[nH]c(/C=C2\C(=O)Nc3ccc(F)cc32)c1C	·	–	–	·	·	·
S=c1[nH]nc(-c2ccc3ccccc3n2)n1-c1ccccc1	–	–	–	–	–	23µM
CCOC(=O)c1cnc(SCC(=O)Nc2sc(C)c(C)c2C#N)nc1N	–	21µM	–	–	?	?
O=C(NC(c1ccc(F)cc1)c1cnccn1)C1CCN(CCOc2ccc(Cl)cc2Cl)CC1 (centres undefined)	?	·	·	?	–	–
CCOc1ccc(CCNC(=O)c2ccc3c(c2)c(C)c(C)n3Cc2ccccc2)cc1OCC	·	·	·	·	–	?
CCOC(=O)CSc1nc2ccc(NC(=O)c3ccc(F)cc3)cc2s1	·	·	·	·	–	–
O=C(CSc1nc2c([nH]c3ccccc32)c(=O)n1-c1cccc(C(F)(F)F)c1)N1CCCC1	·	·	·	·	–	?
O=C(N/C(=C/c1cccs1)C(=O)N1CCCCCC1)c1ccccc1	–	–	–	–	–	21µM
N#CC1=C(N)NC(SCC(=O)c2ccc(Cl)cc2)=C(C#N)C12CCCC2	?	–	–	?	–	–
Cc1ccc(-n2ncc3c(=O)n(CC(=O)N4CCN(C(=O)c5ccco5)CC4)cnc32)cc1	–	–	–	–	–	12µM
COC(=O)c1cc(NC(=O)c2cccc(C(F)(F)F)c2)c(=O)oc1C	–	–	–	–	–	–
CCN(CC)CCn1c2ccccc2c2cnc(N)c(C#N)c21	–	?	?	?	23µM	?
COC(=O)CCn1nc(-c2ccc(Cl)cc2)c2ccccc2c1=O	–	–	–	–	–	–
Cn1cc(S(=O)(=O)N2CCCCC2)cc1C(=O)N1CCN(c2ccccc2F)CC1	·	·	·	·	–	–
COc1ccc(N(Cc2nnc3n2CCCCC3)C(=O)Nc2cccc(C)c2)cc1Cl	·	·	·	·	–	–
O=C(Cn1c(-c2cccs2)cc2ccccc21)N1CCN(c2ccc(F)cc2)CC1	·	·	·	·	–	–
C/C=C\C(=O)Nc1cccc(C2=NOC3(C2)C[C@@H](C(N)=O)N(C(=O)CC(c2ccccc2)c2ccccc2)C3)c1 (some centres undefined)	–	–	–	–	–	–
SMILES	HT1080-NT tox	SW480 rereplic	MCF10A rerep	HT1080 IDH1KD tx	KB-3-1 tox	KB-V1 MDR tox
CCS(=O)(=O)Nc1ccc(C2=NN(C(=S)Nc3ccccc3)C(c3ccco3)C2)cc1 (centres undefined)	–	?	–	?	–	13µM
Cc1nc2cc(-c3sccc3-n3cccc3)nn2c(C)c1C	–	–	?	–	–	16µM
CCOC(=O)Nc1ccc2c(c1)N(C(=O)N1CCN(C)CC1)c1ccccc1CC2	?	–	–	?	–	–
COc1cccc(/C=N/NC(=O)C(=O)N/N=C/c2cccc(OC)c2OC)c1OC	?	16µM	–	23µM	–	–
CCOC(=O)C1CCN(C(=O)C2CCN(S(=O)(=O)c3c(C)noc3/C=C/c3ccc(C)cc3)CC2)CC1	·	·	·	·	?	–
CC(C)(C)c1ccc(Oc2ccc(NC(=O)c3cccs3)cn2)cc1	15µM	–	?	12µM	?	?

Assay outcomes: PubChem BioAssay, National Center for Advancing Translational Sciences (NCATS)
